Experimental data: PubChem BioAssay (NCATS)
Inconclusive results are not listed. Calls of active or inactive are those of the source. The call rests on the fitted dose curve; in most records, active means well fitted curve in the direction sought with a large enough effect; inconclusive means small, poorly fitted or top-dose-only effect, or another doubt; inactive means no such curve, though single readings can be large; an effect the other way counts as inactive or inconclusive.

Columns and labels:
[1] = Cell Viability - H-4-II-E (AID 543);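 further: cells exposed to compound for 40 hours; on the % scale 0 is the no-effect control and ±100 the full control effect; nearly all actives have a fitted effect of over 35% in size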
Procedure, shortened: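 Rat hepatoma H-4-II-E cells, 1500 per well, treated 40 h at 37 °C in complete medium. Cellular ATP read by CellTiter-Glo luminescence; AC50 from Hill fits of concentration-response.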

[2] = Cell Viability - SH-SY5Y (AID 544); settings: SH-SY5Y neuroblastoma cell viability; viability change, negative = cytotoxic: at 92.2 µM (top of the series);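 further: cells exposed to compound for 40 hours; nearly all actives have a fitted effect of over 55% in size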
Procedure, shortened: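 SH-SY5Y human neuroblastoma cells (1500/well) incubated 5 h, then compound-treated 40 h at 37 °C in complete medium. Viability read as intracellular ATP by CellTiter-Glo luminescence after 20 min; AC50 from Hill-equation fits of qHTS concentration-response.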

[3] = Cell Viability - Renal Proximal Tubule (AID 545);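 further: cells exposed to compound for 40 hours; nearly all actives have a fitted effect of over 40% in size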
Procedure, shortened: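 Viability taken as intracellular ATP (CellTiter-Glo luminescence) after 40 hr, 37 °C compound treatment of primary proximal tubule cells from rat kidney, 1000 cells/well; Hill-equation fits of qHTS concentration-response data gave AC50.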

[4] = Cell Viability - Mesenchymal (AID 546);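 further: cells exposed to compound for 40 hours before reading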
Procedure, shortened: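 Normal human renal glomerulus-derived kidney mesenchymal cells, 1000 per well in complete medium, were treated with compounds for 40 hr at 37 °C. Viability was read as intracellular ATP by CellTiter-Glo luminescence; AC50 values came from Hill-equation fits of qHTS concentration-response data.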

[5] = Cellular Toxicity (caspase-3) HepG2 (AID 654);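 further: cells exposed to compound for 16 hours before reading; 0% = DMSO alone and 100% = caspase signal from 100 µM tamoxifen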
Procedure, shortened: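 HepG2 cells (1500/well) were treated 16 h at 37 °C in complete medium, then caspase 3/7 activity was read by Caspase-Glo luminescence. Data were normalized to DMSO and 100 uM tamoxifen; AC50 came from Hill-equation fits of qHTS concentration-response.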

[6] = Cellular Toxicity (caspase-3) Jurkat (AID 655); settings: Jurkat caspase-3 activation, luminescence; caspase-3 activation: at 92.2 µM (top of the series), DMSO = 0%, tamoxifen = 100%;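 further: cells exposed to compound for 16 h at 37 °C before reading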
Procedure, shortened: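 Luminescent Caspase-Glo 3/7 read-out (20 min, room temperature) after 16 h compound treatment at 37 C of 5000 Jurkat cells per well. AC50 derived by Hill-equation fitting, scaled between DMSO basal and 100 uM tamoxifen stimulation.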

[7] = Cellular Toxicity (caspase-3) HUV-EC-C (AID 656)
Procedure, shortened: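 Luminescent Caspase-Glo 3/7 readout after 16 h, 37 °C compound exposure of HUV-EC-C endothelial cells, 1000 per well, complete medium. AC50 derived by Hill fitting, with DMSO as baseline and 100 uM tamoxifen as full activation.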

[8] = Cellular Toxicity (caspase-3) SHSY5Y (AID 657)
Procedure, shortened: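 Luminescent Caspase-Glo 3/7 read-out, 1 hr room temperature, follows 16 hours of compound treatment of SH-SY5Y cells at 37 °C. Normalization: DMSO basal, 10 uM staurosporine as 100%; AC50 values from Hill-equation concentration-response fits.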

[9] = Cellular Toxicity (caspase-3) BJ (AID 658);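 further: 0% = DMSO basal and 100% = 10 µM staurosporine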
Procedure, shortened: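 Luminescent aminoluciferin-substrate cleavage reports caspase 3/7 activity in normal human BJ fibroblasts after 16 hr compound exposure at 37 °C. Normalized to DMSO (basal) and 10 uM staurosporine (100%); AC50 from Hill fit of concentration-response.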

[10] = Cellular Toxicity (caspase-3) MRC-5 (AID 659);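 further: 0% = DMSO basal and 100% = 10 µM staurosporine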
Procedure, shortened: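 Luminescence from caspase-cleaved aminoluciferin substrate (Caspase-Glo 3/7, 1 hr RT) reports caspase 3/7 activity in MRC-5 lung fibroblasts after 16 hr compound exposure. Normalized to DMSO basal and 10 uM staurosporine as 100%; AC50 from Hill fits.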

Cc1c(N)cccc1N
inactive: Potency [1] | Potency [2] | Potency [3] | Potency [4] | Potency [5] | caspase-3 activation [6] -0.535% | outcome [7] | outcome [8] | outcome [9] | outcome [10]

CC1CCCO1 (centres undefined)
inactive: Potency [1] | Potency [2] | Potency [3] | Potency [4] | Potency [5] | caspase-3 activation [6] 1.31% | outcome [7] | outcome [8] | outcome [10]

NC(=O)/N=N/C(N)=O
inactive: Potency [1] | Potency [2] | Potency [3] | Potency [4] | Potency [5] | caspase-3 activation [6] -2.04% | outcome [7] | outcome [8] | outcome [9] | outcome [10]

Cc1nc2ccc(Cl)cc2[nH]1
inactive: Potency [1] | Potency [2] | Potency [3] | Potency [4] | Potency [5] | caspase-3 activation [6] 0.744% | outcome [7] | outcome [8] | outcome [9] | outcome [10]

Cc1cscn1
inactive: Potency [1] | Potency [2] | Potency [3] | Potency [4] | Potency [5] | caspase-3 activation [6] 2.2% | outcome [7] | outcome [8] | outcome [9] | outcome [10]

O=Cc1ccc(CO)o1
inactive: Potency [1] | Potency [2] | Potency [3] | Potency [4] | Potency [5] | caspase-3 activation [6] -0.436% | outcome [7] | outcome [8] | outcome [9] | outcome [10]

CCC(C)(C)C
inactive: Potency [1] | Potency [2] | Potency [3] | Potency [4] | Potency [5] | caspase-3 activation [6] -0.787% | outcome [7] | outcome [8] | outcome [9] | outcome [10]

Nc1cccc(S(=O)(=O)O)c1
inactive: Potency [1] | Potency [2] | Potency [3] | Potency [4] | Potency [5] | caspase-3 activation [6] -0.29% | outcome [7] | outcome [8] | outcome [9] | outcome [10]

COc1cccc2sc(N)nc12
inactive: Potency [1] | Potency [2] | Potency [3] | Potency [4] | Potency [5] | caspase-3 activation [6] -0.447% | outcome [7] | outcome [8] | outcome [9] | outcome [10]

CCOc1ccc(NC(C)=O)cc1N
inactive: Potency [1] | Potency [2] | Potency [3] | Potency [4] | Potency [5] | caspase-3 activation [6] 0.0364% | outcome [7] | outcome [8] | outcome [10]

COc1ccc(N)c(OC)c1
inactive: Potency [1] | Potency [2] | Potency [3] | Potency [4] | Potency [5] | caspase-3 activation [6] 0.6% | outcome [7] | outcome [8] | outcome [9] | outcome [10]

O=[N+]([O-])c1cccc(C(F)(F)F)c1
inactive: Potency [1] | Potency [2] | Potency [3] | Potency [4] | Potency [5] | caspase-3 activation [6] 0.763% | outcome [7] | outcome [8] | outcome [9] | outcome [10]

COC(=O)CCCC(=O)OC
inactive: Potency [1] | Potency [2] | Potency [3] | Potency [4] | Potency [5] | caspase-3 activation [6] 0.321% | outcome [7] | outcome [8] | outcome [10]

CCCCC(=O)N(C)C
inactive: Potency [1] | Potency [2] | Potency [3] | Potency [4] | Potency [5] | caspase-3 activation [6] -0.841% | outcome [7] | outcome [8] | outcome [9] | outcome [10]

CC(=O)c1ccccn1
inactive: Potency [1] | Potency [2] | Potency [3] | Potency [4] | Potency [5] | caspase-3 activation [6] 12.2% | outcome [7] | outcome [8] | outcome [9] | outcome [10]

Nc1cccc(C(F)(F)F)c1
inactive: Potency [1] | Potency [2] | Potency [3] | Potency [4] | Potency [5] | caspase-3 activation [6] -0.253% | outcome [7] | outcome [10]

O=C(O)c1c(Cl)cccc1Cl
inactive: Potency [1] | Potency [2] | Potency [3] | Potency [4] | Potency [5] | caspase-3 activation [6] 0.737% | outcome [7] | outcome [9] | outcome [10]
